Screening results as filed in PubChem BioAssay.
Many of the other results were omitted from the sample, so hits are more common in it than they were.
mcGAS MS inh – mouse cGAS inhibition by mass spec; Q8C6L5; inhibition, % at 12.5 µM; recombinant mouse cGAS, cGAMP by RapidFire MS; 130,000 tested, 0.18% active;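 active = inhibition of cGAS enzyme activity at or above 60%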;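 also: enzyme stimulated by 45 bp dsDNA with ATP and GTP substrates; cGAMP share of summed cGAMP plus half ATP and half GTP signals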
Target sequence (Q8C6L5 whole entry, looked up): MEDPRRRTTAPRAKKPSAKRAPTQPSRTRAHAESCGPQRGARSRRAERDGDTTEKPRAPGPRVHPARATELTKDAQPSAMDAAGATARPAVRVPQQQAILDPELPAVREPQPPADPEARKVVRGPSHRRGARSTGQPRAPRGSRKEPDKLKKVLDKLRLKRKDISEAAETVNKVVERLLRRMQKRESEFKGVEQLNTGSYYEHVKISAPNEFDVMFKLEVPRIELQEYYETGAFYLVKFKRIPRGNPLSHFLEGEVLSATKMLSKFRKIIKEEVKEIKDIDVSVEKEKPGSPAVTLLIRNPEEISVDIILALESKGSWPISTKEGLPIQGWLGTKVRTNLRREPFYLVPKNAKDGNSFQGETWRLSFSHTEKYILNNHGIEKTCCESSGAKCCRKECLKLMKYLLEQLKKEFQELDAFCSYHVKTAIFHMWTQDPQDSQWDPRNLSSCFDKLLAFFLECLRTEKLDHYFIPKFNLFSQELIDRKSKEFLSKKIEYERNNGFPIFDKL
Starred values were filed as active, the others as inactive; ! = a repeat was not active.

SMILES | mcGAS MS inh
Cc1cnn(C2CN(Cc3c(C)nn(C)c3Cl)C2)c1 | -7
Cn1nnnc1SCCNC(=O)CN1CCOc2ccccc2C1 | -16
CCCN1CC(n2cc3ncccc3c2O)CC1=O (stereo not given) | -16
CCn1c(C2CCCNC2)nn(Cc2cc(OC)ccn2)c1=O (stereo not given) | 61*!
CCOCCCNC(=O)c1cnc2nc3ccccc3n2c1N | 6
O=c1[nH]c(=S)[nH]nc1-c1ccc2c(c1)OCCO2 | 10
Cc1cc(O)cc(O)c1C(=O)O | 46
COc1c(Cl)ccc(Cl)c1C(=O)O | 98*
CN(C)c1ccc(P(=O)(OC2CCCCC2)C(O)c2ccccc2F)cc1 (stereo not given) | -10
Cc1cc(N2C(=O)CSC2c2ccccn2)ccc1Br (stereo not given) | -14
Cc1cc(I)cc(C(=O)O)c1C | -10
O=C1CCCN=C(C2(c3ccc(F)cc3)CCC2)N1 | -52
Cc1nnc2sc(-c3ccccc3NC(=S)NC(=O)c3cc4ccccc4o3)nn12 | 71*
O=c1[nH]n2c(=O)c3ccccc3nc2c2ccccc12 | 90*
CC(=O)NCC1CCN(c2ccnc3ccc(Br)cc23)CC1 | -9
CC(NC(=O)COc1c(Cl)cccc1Cl)c1ccco1 (stereo not given) | -12
Cc1cc(C)cc(CN2C(=O)NC3(CCOc4ccccc43)C2=O)c1 (stereo not given) | -5
CCOC(=O)NNC(=O)c1cc(C)oc1C | -12
C[n+]1cc2c3c(ccc2c2ccc4cc5c(cc4c21)OCO5)OCO3 | 85*!
Cn1c(-c2ccc(CN3CCn4cncc4C3)o2)nc2ccccc21 | -16
COc1ccc(Cn2cccc(C)c2=O)c(Cl)c1 | -3
COc1cc(=O)n(-c2ccccc2C)nc1C(=O)N1c2ccc(F)cc2CCC1C (stereo not given) | -35
CCc1ccccc1-n1ccc2nc(N3CCCCC3)ncc2c1=O | -18
O=C(NCC1(Sc2ccccc2)CC1)C1CCOCC1 | -1
CC(=C(C#N)C#N)c1ccc2c(c1)OCO2 | -2
SMILES | mcGAS MS inh
Cc1nnc(SCC(=O)N2N=C3C(=Cc4ccco4)CCCC3C2c2ccco2)s1 (stereo not given) | -48
O=C1OC(c2ccccc2)OC(=O)C1=C/C=C/c1ccccc1 (stereo not given) | 88*
CCOc1cc(/C=c2\sc3nc4cc(Br)cnc4n3c2=O)ccc1O | -21
O=C1NC2(CCOc3ccccc32)C(=O)N1CCN1C(=O)c2ccccc2C1=O (stereo not given) | -10
O=C(NCC12CC3CC(CC(C3)C1)C2)C1CCCC1 | -15
Cc1cccc(NC(=O)c2ccc(S(=O)(=O)Nc3cccc(C(F)(F)F)c3)o2)n1 | -3
COc1coc(C(=O)Nc2nc(C)cs2)cc1=O | -8
C=CCN(CC=C)C(=O)CN1CCCC1c1nonc1C (stereo not given) | -13
COc1cccc(C2CC2C(=O)NCC(c2ccsc2)N(C)C)c1 (stereo not given) | -7
O=C(c1n[nH]c(C2CC2)c1Cl)N1CCN(S(=O)(=O)c2ccccc2)CC1 | -37
Cc1ccc2c(c1)c(CNC(=O)c1ccccc1C1CCNC1)nn2C (stereo not given) | -19
N#Cc1ccc([N+](=O)[O-])c(O)c1 | -8
CCCCc1cc(=O)[nH]c(-c2ccc(CN3CCN(C(=O)N(C)C)CC3)cc2)n1 | 10
Nc1nc2ncc(CNc3ccc(C(=O)N[C@@H](CCC(=O)O)C(=O)O)cc3)nc2c(=O)[nH]1 | 82*!
O=C1OC(/C=C/c2cccc(Cl)c2Cl)=NC/1=C/c1ccccc1[N+](=O)[O-] | -14
O=C(c1cccs1)c1cccs1 | -7
CC(C)c1cc(-c2nn3c(C4COc5ccccc5O4)nnc3s2)n[nH]1 (stereo not given) | 70*
OC1CCc2c(OCc3ccccc3)cccc21 (stereo not given) | -13
Cc1nn2cc(CNC(=O)CN3CCOc4ccccc4C3)nc2s1 | -16
CCC1(CC)N([O-])C(C)=C(c2ccccc2)[N+]1=O | 79*
Cc1ccc2c(c1)c(CNC(=O)CCc1c(C)nn(C)c1C)nn2C | -23
C=CCn1cc(CN2CCn3nc(-c4nc5ccccc5n4C)cc3C2)c(C)n1 | 79*
Oc1ccc2ccccc2c1N=Nc1c(O)ccc2ccccc12 | -12
O=C(COc1ccc(Cl)c2ccccc12)N1CCC(C(=O)N2CCCCCC2)CC1 | 6
O=C(CCCN1C(=O)c2cccc3cccc(c23)C1=O)NCCCO | -17
SMILES | mcGAS MS inh
Cc1nc2sc(C)c(C)n2c(=O)c1NC(=O)CCSc1ccccc1 | -6
CC[n+]1c2ccccc2cc2ccccc21 | -1
O=C(CN1CCc2onc(-c3cccc(F)c3)c2C1)N1CCOCC1 | -1
O=C(c1ccc(C(F)(F)F)nc1)N1CCOC(COCc2ccc(F)cc2Cl)C1 (stereo not given) | -2
O=C(Cc1ccc(C(F)(F)F)cc1)Nc1ncccc1O | -4
O=[N+]([O-])c1ccc2sc(C=Cc3ccsc3)nc2c1 | 6
CN(Cc1cnc2nc(N)nc(N)c2n1)c1ccc(C(=O)N[C@@H](CCC(=O)O)C(=O)O)cc1 | 24
O=c1c2ccccc2nc2n1CCS2 | -12
Cc1ccc(S(=O)(=O)n2cc(-c3ccc(Cl)cc3)c(N)n2)cc1F | 4
O=C1OC(/C=C/c2cccc(Cl)c2Cl)=NC/1=C\c1ccc([N+](=O)[O-])cc1 | 71*
COCCCN1C(=O)C(Cc2ccccc2)NC12CCN(C(=S)Nc1cccc(C)c1)CC2 (stereo not given) | -9
CC(C)N(CC#N)C(=O)CNC(=O)C(C)(C)C | -2
CCN(CC)S(=O)(=O)c1ccc(NC(=O)CN2c3ccccc3CC2C)cc1 (stereo not given) | -18
O=c1c(O)cccc2cc(O)c(O)c(O)c12 | 65*
CCC(C)[n+]1c(C)cc(C=C2Sc3ccccc3N2CC)cc1C (stereo not given) | -10
Cc1ccc(C2C(C(=O)c3ccco3)=C(O)C(=O)N2CCN2CCOCC2)o1 (stereo not given) | -19
CCN1C(=O)NC(c2ccccc2[N+](=O)[O-])C(C(=O)OCCOC)=C1C (stereo not given) | -8
CC1ON=C(c2ccco2)N(Cc2ccc(S(C)(=O)=O)cc2)C1=O (stereo not given) | 66*
CC(C)c1cc(C2CCN(C(=O)C3=NN(C)C(=O)CC3)CC2)[nH]n1 | 78*
NC(=O)C1CC(O)CN1c1ccccc1S(=O)(=O)C(F)(F)F (stereo not given) | -2
CN(C)Cc1ccc2ccc3cccc4ccc1c2c34 | 41
CCOc1ccccc1NC(=O)c1cc(S(=O)(=O)NCCc2ccc(Cl)cc2)ccc1F | 0
COc1ccccc1-c1nc(CN2CCc3ccccc3C2CO)cs1 (stereo not given) | 6
Cc1ccccc1CC(C)(C)NC(=O)NCCn1ccnc1 | -5
O=C(O)CN1C(=O)/C(=C2/C(=O)N(CC(=O)O)c3ccccc32)SC1=S | 4
Cc1oc2ncn(C)c(=O)c2c1C(=O)Nc1cccc(COCC2CC2)c1 | 94*
